From PubChem
This is one part of a sample in which hits are shown more often than they occur.
Sa helicase inh: inhibitors of S. aureus replicative helicase, primary screen, biochemical, fluorescence unwinding readout; AID 485395, 2010; 0.05% of 120,000 active; replicative DNA helicase (DnaC/DnaB), Staphylococcus aureus; inhibition, % (concentration not given with the values); purified S. aureus helicase, fluorescence unwinding assay; in the data active = inhibition above about 25%, passing the limit was not always enough
Sa growth inh: S. aureus growth inhibition at 42 and 30 °C, primary screen, LtaS inhibitor project, RN4220, two temperatures. 0.53% of 170,000 active. relative growth, % (test concentration not listed). OD600, 20 h, 42 °C; active compounds read low;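 active = relative growth at most 50% at the other temperature and 20+ points below 30 °C, or under 10% at both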
Hits are given with their value; - = inactive; . = no result shown.

SMILES	Sa helicase inh	Sa growth inh
O=C(Nc1c[nH]c2ccccc12)N1CCCc2ccccc21	-	-
CCOC(=O)c1c(N)sc(SC#N)c1-c1ccccc1	-	4.9
COc1cccc2c1CCN(Cc1cccc(C)c1)C2=O	-	5.1
O=C1CN(/N=C/c2ccc([N+](=O)[O-])o2)C(=O)N1	.	-
ClCc1cn(-c2ccccc2)nc1-c1ccccc1	-	-
CCCC(=O)Oc1c[nH]c2ccccc12	.	3.9
CCn1cc(CCCC(=O)NCc2cc(Br)ccc2OC)c2ccccc21	-	-
CCOC(=O)Cc1c[nH]c2ccccc12	-	-
O=C1OCCN1/N=C/c1ccc([N+](=O)[O-])o1	.	-0.9
CC[C@H]1OC(=O)[C@H](C)C(=O)[C@H](C)[C@@H](O[C@@H]2O[C@H](C)C[C@H](N(C)C)[C@H]2O)[C@](C)(OC)C[C@@H](C)C(=O)[C@H](C)[C@@H]2N(CCCCn3cnc(-c4cccnc4)c3)C(=O)O[C@@]21C	.	-
COC(=O)c1c2c(n3ccccc13)C(=O)c1ccccc1C2=O	-	.
CC1Cc2ccccc2N1C(=O)Nc1c[nH]c2ccccc12 (stereo not drawn)	-	-
Cc1cc(OCC(=O)NCc2ccco2)c(C)cc1Br	-	-
Cc1cccc2nc(-c3ccco3)c(Nc3ccc4c(c3)OCO4)n12	.	-
COC(=O)C(N)Cc1c[nH]c2ccccc12 (stereo not drawn)	-	-
O[N+]1=CC=CCC1=S.On1ccccc1=S.[Zn]	.	-0.3
O=C1Nc2ccccc2/C1=C/C1CC=CCC1 (stereo not drawn)	-	-
O=C(O)[C@H]1/C(=C/CO)O[C@@H]2CC(=O)N21	.	15
O=C(CCc1nc2cccnc2n1-c1ccccc1)NC1CCCCC1	-	-
COCCNC(=O)c1c[nH]n2c(=O)c(Cc3ccc(Cl)cc3)c(C)nc12	-	-
O=C(NN=C1CCCCCCC1)c1ccc(CN2CCOCC2)cc1	-	-
Cc1ccc(Cl)cc1N1CCN(C(=O)c2ccc3c(=O)n4nc(Nc5ccccc5)sc4nc3c2)CC1	-	-
CC1=C/C(=N/Nc2nc3ccccc3[nH]2)CC(C)(C)C1	-	-0.4
Cc1cccc(NC(=O)NCCN2CCOCC2)c1	-	-
CC(c1nnc(SCC(=O)N(CC#N)c2ccccc2)n1-c1ccc(F)cc1)N1CCCCC1 (stereo not drawn)	-	-
SMILES	Sa helicase inh	Sa growth inh
Fc1cccc2c1NC(c1ccccc1)C1CC=CC21 (stereo not drawn)	-	-
COc1ccc(NC(=O)C(CC(C)C)NS(=O)(=O)c2ccc3[nH]c(=O)oc3c2)cc1 (stereo not drawn)	-	-
COc1cc(CC(=O)OCC(N)=O)cc(OC)c1OC	-	-
C=CCn1c(O)c(C2=c3cc(Br)ccc3=NC2=O)c2ccccc21	-	1.4
COC(=O)C(Sc1c[nH]c2ccccc12)(C(F)(F)F)C(F)(F)F	-	0.0
CCN(CC)c1ccc2c(N3CCCCC3)cc(=O)oc2c1	-	2.1
Cc1ccc(C(=O)CC(c2ccccc2)C(C#N)C#N)cc1 (stereo not drawn)	-	47.6
COC(=O)c1n[nH]n(-c2cc(Cl)cc(Cl)c2)c1=O	.	-
CC(=O)NC[C@H]1CN(c2ccc(N3CCOCC3)c(F)c2)C(=O)O1	.	-0.8
COCCn1c(SCc2nc3ccccc3o2)nc2ccccc21	-	-
COC(=O)c1c(C)[nH]c(C(=O)CN(C)CC(=O)Nc2c(C)cc(C)cc2C)c1C	30	-
COc1cc(Cc2cnc(N)nc2N)cc(OC)c1OC	.	-1.0
CCS(=O)(=O)c1ccc2oc(=S)n(CN(C)C3CCCCC3)c2c1	-	-
O=C(O)c1ccc(-c2cccc(C(F)(F)F)c2)o1	-	45.4
CCOc1ccccc1N1CCN(Cn2nc(-c3ccco3)oc2=S)CC1	-	-
CCOC(=O)/C(C#N)=N/Nc1ccc(SC(F)F)cc1	-	-
COC(=O)c1c2c(n3ccc(C)cc13)C(=O)c1ccccc1C2=O	-	7.5
CCN(CC)S(=O)(=O)c1ccc(C(=O)N2CCN(Cc3ccccc3)CC2)cc1	-	.
Cc1cc(NS(=O)(=O)c2ccc(N=Cc3ccccc3O)cc2)no1	-	-
O=C(CSc1ncnc2sccc12)N1CCC(c2nc3ccccc3o2)CC1	-	-
Nc1ccc2c3c(cccc13)C(=O)N(c1ccccc1)C2=O	-	-
CCc1ccc(C(=O)Nc2ccc(S(N)(=O)=O)cc2)cc1	.	-
COc1ccc(C2CC(=O)Nc3ncnn32)cc1 (stereo not drawn)	-	-
CCn1c2ccccc2c2cc(/C=C(\C#N)S(=O)(=O)c3ccccc3)ccc21	-	-
Cc1ccc(-c2nnn(CC(=O)N(Cc3ccccc3)C(C(=O)NC3CCCC3)c3ccco3)n2)cc1 (stereo not drawn)	-	-
SMILES	Sa helicase inh	Sa growth inh
COc1cccc(C(CC(=O)c2ccc(Cl)cc2)C(C#N)C#N)c1 (stereo not drawn)	-	-
Fc1ccc(-c2csc(-c3cccs3)n2)cc1	.	44.9
COc1ccccc1C(=O)OC1OCCOC1OC(=O)c1ccccc1OC (stereo not drawn)	-	-
CC(C)(C)c1cc(C(c2ccc(O)cc2)N2CCOCC2)cc(C(C)(C)C)c1O (stereo not drawn)	-	-1.3
Cc1ccc(S(=O)(=O)N(CCC(N)=O)c2ccccc2)cc1	-	-
Cc1[nH]ncc1CNC(=O)c1[nH]nc2c1CCc1ccccc1-2	-	-
Clc1ccc(N2CC=CCC2)nn1	-	-
O=Cc1c(O)c2ccccc2c2ccccc12	-	9.1
CCn1c(SCc2ccc(C)cc2)nnc1-c1ccc(S(=O)(=O)N2CCOCC2)cc1	-	-
O=C(Nc1cccc(Br)c1)Nc1nc2c(s1)CCCCCC2	.	37
CO[C@@H]1[C@@H](O[C@@H]2O[C@H](C)[C@@H](O[C@H]3C[C@@](C)(O)[C@H](O)[C@H](C)O3)[C@H](N(C)C)[C@H]2O)[C@@H](CC=O)C[C@@H](C)[C@@H](O[C@H]2CC[C@H](N(C)C)[C@@H](C)O2)/C=C/C=C/C[C@H](C)OC(=O)C[C@H]1O	.	-
COc1ccc(-c2nnn(CC(=O)N(c3ccccc3)C(C(=O)NC3CCCC3)c3ccco3)n2)cc1 (stereo not drawn)	-	48
O=c1oc2ccccc2c(O)c1C=Nc1ccccc1	-	-
Cc1ccc(-c2ccc(O)cc2)cc1	-	47
CS(=O)(=O)c1ccc(-c2csc(-c3cccs3)n2)cc1	-	-
NC(=S)NNc1ccc(F)cc1	-	-
COC(=O)c1cc(OC(=O)CCN2C(=O)C3CC=CCC3C2=O)cc(C(=O)OC)c1 (stereo not drawn)	-	-
CCOC(=O)c1oc2ccc(Br)cc2c1Cn1nc(C(=O)O)c2ccccc2c1=O	-	-
Cc1cccc(Cc2c(C)nc3c(-c4ccccc4)c(C)[nH]n3c2=O)c1	.	-
C/C(C=Nc1ccccc1)=C\Nc1ccccc1	-	-
Cc1nn(-c2ccc(Cl)cc2)c2sc(C(=O)NCCCN3CCCC3=O)cc12	-	-
C=C=CSc1nnnn1-c1ccc(Cl)cc1	-	-
CC(=O)Nc1ccccc1-c1nc2ccccc2[nH]c1=O	-	-
Cc1noc(-c2ccc(O)cc2O)c1-c1ccc2c(c1)OCCCO2	-	.
COc1ccc(/C=N/n2ncc3ccccc32)cc1	-	27
SMILES	Sa helicase inh	Sa growth inh
N#C/C(=N\Nc1ccc(F)cc1)C(N)=S	-	0.0
Nc1nc(-c2ccc3c(c2)CCCC3)cs1	-	-
CCC(=O)O[C@H]1[C@H](O[C@@H]2[C@@H](C)[C@H](O[C@H]3C[C@@](C)(OC)[C@@H](O)[C@H](C)O3)[C@@H](C)C(=O)O[C@H](CC)[C@@](C)(O)[C@H](O)[C@@H](C)C(=O)[C@H](C)C[C@@]2(C)O)O[C@H](C)C[C@@H]1N(C)C	.	-0.9
Cc1ccc(CNC(=O)c2cccc(Cn3cc(Cl)cn3)c2)cc1	-	-
CCCSc1ncc(Cl)c(C(=O)Nc2ccc(S(=O)(=O)N(C)c3ccccc3)cc2)n1	.	-
O=C(Cc1c[nH]c2ccccc12)NCC(c1ccco1)N1CCCCC1 (stereo not drawn)	-	-
